Sampled rows, rich in hits. Any-hit rate of the full collection: about 4.2%.
esBAF inh = inhibitors of esBAF chromatin remodeling in mouse ES cells. Bmi1-luciferase knock-in reporter, 24 h; 100% = twice the neutral-well signal. reporter increase, % at 12.5 µM. 350,000 tested, 2% active. AID 602393; in the data active means activation above about 40%; inconclusive means no clear call, values can overlap the other calls;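 further: 0% = median of the plate's neutral control wells and 100% = double that signal; a rise in the Bmi1 reporter signal indicates esBAF inhibition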
AHR act = human AHR activation; AID 2796; P35869; AHR-responsive luciferase reporter cells, luminescence; 320,000 tested, 2.5% active; activation, % at 5 µM; in the data active means activation above about 47%;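 further: 0% = vehicle wells and 100% = reference agonist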
Target sequence (P35869 whole entry, looked up): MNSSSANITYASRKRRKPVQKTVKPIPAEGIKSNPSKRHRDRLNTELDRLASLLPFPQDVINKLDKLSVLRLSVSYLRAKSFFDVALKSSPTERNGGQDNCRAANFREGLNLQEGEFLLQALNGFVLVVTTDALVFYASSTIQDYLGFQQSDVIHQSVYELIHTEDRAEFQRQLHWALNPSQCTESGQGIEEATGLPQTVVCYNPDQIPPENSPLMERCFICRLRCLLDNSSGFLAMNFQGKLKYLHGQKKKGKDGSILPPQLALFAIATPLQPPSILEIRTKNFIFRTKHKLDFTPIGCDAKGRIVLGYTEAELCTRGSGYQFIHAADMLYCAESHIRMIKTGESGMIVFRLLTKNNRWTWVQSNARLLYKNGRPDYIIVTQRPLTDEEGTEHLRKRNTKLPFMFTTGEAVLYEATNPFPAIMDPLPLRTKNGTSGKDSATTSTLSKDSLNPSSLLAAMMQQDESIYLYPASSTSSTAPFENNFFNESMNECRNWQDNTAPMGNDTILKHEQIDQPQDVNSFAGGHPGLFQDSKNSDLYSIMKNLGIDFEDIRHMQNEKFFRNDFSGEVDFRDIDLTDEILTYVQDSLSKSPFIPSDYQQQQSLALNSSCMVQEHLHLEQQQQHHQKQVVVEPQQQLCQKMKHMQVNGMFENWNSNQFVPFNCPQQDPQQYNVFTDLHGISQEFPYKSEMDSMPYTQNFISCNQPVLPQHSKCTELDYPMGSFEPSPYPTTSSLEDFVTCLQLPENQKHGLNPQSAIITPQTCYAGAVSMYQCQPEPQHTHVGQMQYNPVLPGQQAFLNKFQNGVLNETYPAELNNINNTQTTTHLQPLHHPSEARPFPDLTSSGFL
MITF act = activators of MITF-driven TRPM1 promoter activity in SK-MEL-5 cells; SK-MEL-5 TRPM1-promoter luciferase, 24 h; % of positive control, neutral wells = 0; activation, % at 12.5 µM; 300,000 tested, 0.75% active; AID 588334;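 active means mean activation of at least 80% with every replicate also reaching 80%; inconclusive means mean reaches 80% but some replicate falls short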;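 further: 0% = neutral control wells and 100% = parthenolide positive control wells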
GAA850 FXN act = activators of GAA850 frataxin (FXN) promoter. HEK293 lucGAA850 FXN promoter luciferase reporter, 24 h; percent of 10 µM SAHA response. activation, % at 6 µM. 360,000 tested, 0.56% active;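 active means activation above the average of all compounds screened plus 3 SD, cutoff fixed separately per campaign, cut at about 7.5% in these data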;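 further: 0% = DMSO wells and 100% = 10 µM SAHA wells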
Wnt act = Wnt/beta-catenin pathway activation | 300,000 tested, 1.2% active | Wnt/beta-catenin reporter cell assay, activator, plate reader | activation, % at 9.35 µM | AID 743398; in the data active means activation above about 30%, passing the limit was not always enough; inconclusive means no clear call, values can overlap the other calls;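 further: 0% = neutral control wells and 100% = positive control wells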
An asterisk follows results filed as active; u = inconclusive; x = no result shown; ! = not active in a repeat.

SMILES	esBAF inh	AHR act	MITF act	GAA850 FXN act	Wnt act
Cc1ccc(-c2nc(C#N)c(NCc3ccco3)o2)cc1	73.1*	27.4	x	5.5	x
O=Nc1c2cc3ccccc3[nH]c-2c2ccccc12	-0.6	x	18.3	1.2	74.0*
CC(=O)Nc1cc(C)c2nc(NC(C)=O)sc2c1	31.2	6.6	36.3	3.0	18.5
Oc1c(/C=N/c2ccccn2)sc2ccccc12	u	24.1	15.6	6.4	51.7*
CCCN1C[C@@H](C)[C@@H](OC)CN(C)C(=O)c2ccc(NC(=O)c3ccc(F)cc3)cc2OC[C@H]1C	-0.6	x	x	x	x
COCC(=O)Nc1c(C(=O)Nc2cccc(OC)c2)oc2ccccc12	26.1	70.1*	97.4*	3.6	u
O=C(Nc1nnc(C23CC4CC(CC(C4)C2)C3)s1)c1ccco1	31.2	13.7	77.9	2.7	41.2*!
O=C(Nc1ccc(Cl)cc1)N1CCC(c2ccccc2)C1 (stereo not drawn)	x	-2.3	115.8*	2.8	55.8*
NC(=O)c1nsc(C(=O)N(c2ccc(F)cc2)C(C(=O)NCC2CCCO2)c2c[nH]c3ccccc23)c1N (stereo not drawn)	-1.6	74.1*	-2.8	1.9	2.1
Cc1noc(C)c1NC(=O)Nc1ccc2c(c1)C(=O)N([C@@H](C)CO)C[C@H](C)[C@H](CN(C)C)OCCCC[C@H](C)O2	-7.9	x	x	x	x
COC(=O)c1cccc(-n2c(C)cc(/C=C3\SC(=O)NC3=O)c2C)c1	44.6*	x	x	2.8	-2.6
Cc1nc2ccccc2c(=O)n1NC(=O)c1ccco1	-3.8	1.1	x	1.1	x
COc1ccc(C(=O)N2CCN(c3cccc(Cl)c3)CC2)cc1S(=O)(=O)NC1CC1	-12.5	4.1	43.5	-2.6	-2.5
CC(=O)NCCNc1nc2cc(-c3ccc(C)cc3)sc2c(=O)n1C	53.5*	x	x	1.8	4.7
CCCc1cc(=O)[nH]c(SCC(=O)c2c(C)[nH]c3ccccc23)n1	-5.8	59.6*	-4.6	3.8	1.5
CNC[C@@H]1Oc2ccc(NS(C)(=O)=O)cc2CC(=O)N([C@H](C)CO)C[C@H]1C	0.4	x	x	x	x
CCCC#Cc1cnc2c(c1)C(=O)N([C@@H](C)CO)C[C@@H](C)[C@@H](CN(C)C(=O)C1CCCCC1)O2	-5.8	x	x	x	x
CC=Cc1ccc2n(c1=O)C[C@@H]1[C@@H](CO)[C@H](C(=O)NCC(F)(F)F)[C@H]2N1C(=O)C1CCC1 (mixture of isomers)	-0.9	x	x	x	x
C[C@@H]1CN([C@@H](C)CO)C(=O)c2cc(NS(=O)(=O)c3ccc(F)cc3)ccc2O[C@@H](C)CCCCO[C@H]1CN(C)Cc1ccc(C(=O)O)cc1	0.7	x	x	x	x
CCOC(=O)c1ccc2nc(C)c(CCC(C)=O)c(Cl)c2c1	63.3*	0.3	x	1.3	x
O=C(COc1ccccc1)Nc1nc2c(s1)CCCC2	58.0*	-0.2	113.9*	3.6	20.2
CC(C)NC(=O)Nc1ccc2c(c1)C(=O)N([C@H](C)CO)C[C@@H](C)[C@@H](CN(C)S(=O)(=O)c1ccc(Cl)cc1)O2	-2.7	x	x	x	x
O=C1CC(Sc2nnc(-c3ccccc3)o2)C(=O)N1c1ccccc1 (stereo not drawn)	x	-3.5	-3.7	0.6	-5.0
Cc1ccccc1N=Nc1ccc(O)c2ncccc12	x	2.5	-76.1	2.2	-2.5
CSc1nc2sc3c(c2c(=O)[nH]1)CCC(C)C3 (stereo not drawn)	62.1*	68.7*	33.1	0.2	x
SMILES	esBAF inh	AHR act	MITF act	GAA850 FXN act	Wnt act
Nc1c(C(=O)Nc2ccc3c(c2)OCCO3)nnn1Cc1ccc(Br)cc1	126.2*	50.8*	111.1*	1.2	36.2*
S=c1nc(-c2ccccc2)[nH]n1-c1ccccc1	6.4	108.2*	0.7	3.7	8.2
CC(=O)Cc1cc(O)c2ccccc2c1OC(=O)c1ccc(Br)cc1	8.3	69.1*	-18.3	0.9	2.7
O=C(C[C@H]1CC[C@H]2[C@@H](COC[C@@H](O)CN2C(=O)Nc2cccc(F)c2)O1)NCc1ccccc1Cl	33.4	x	x	x	x
CCOc1ccc2nc(NCCNC(=O)C3CC3)c(C)cc2c1	x	37.8	-1.1	1.6	-1.7
CC(C)NC(=O)C(Cc1ccccc1)N1C(=O)c2ccccc2C1=O (stereo not drawn)	3.3	55.0*	-0.2	-1.8	x
COc1ccccc1CNC(=O)C[C@@H]1C[C@@H]2c3cc(NC(=O)c4ccc5c(c4)OCO5)ccc3O[C@@H]2[C@H](CO)O1	0.9	x	x	x	x
CCOC(=O)Cc1cc(-c2ccccc2)nc2ccc3ccccc3c12	x	93.2*	-13.2	2.7	-0.8
Cc1noc(C)c1S(=O)(=O)N(C)C[C@H]1OCCCC[C@H](C)Oc2ccc(NC(=O)C3CCCCC3)cc2C(=O)N([C@@H](C)CO)C[C@H]1C	-4.1	x	x	x	x
O=C(C[C@@H]1C=C[C@H](NC(=O)c2ccncc2)[C@H](CO)O1)NCC1CCCCC1	0.2	x	x	x	x
CCOC(=O)C(/C(C)=N/NC(=O)C1CC1c1ccccc1)C(C)C (stereo not drawn)	x	2.1	-8.9	1.8	-7.0
CO[C@H]1CN(C)C(=O)c2cc(NC(=O)Nc3c(C)noc3C)ccc2OC[C@H](C)N(C)C[C@H]1C	0.4	x	x	x	x
O=[N+]([O-])c1cccc(/C=N/Nc2nccnc2Cl)c1	34.9	11.8	73.9	3.0	x
